Assay outcomes (PubChem BioAssay)
TrxR1 substrate – rat thioredoxin reductase 1 substrate activity; O89049; purified TrxR1 substrate turnover, NADPH consumption readout; Potency, µM (highest dose often 114 µM), inactives show at the highest dose activity change, negative = substrate turnover; 390,000 tested, 0.01% active; AID 588456; note: potency is the fitted concentration of half-maximal effect; % is set by controls: 0 for no effect and ±100 for the full control effect; nearly all actives have a fitted effect of over 50% in size
Target sequence (O89049 whole entry, looked up): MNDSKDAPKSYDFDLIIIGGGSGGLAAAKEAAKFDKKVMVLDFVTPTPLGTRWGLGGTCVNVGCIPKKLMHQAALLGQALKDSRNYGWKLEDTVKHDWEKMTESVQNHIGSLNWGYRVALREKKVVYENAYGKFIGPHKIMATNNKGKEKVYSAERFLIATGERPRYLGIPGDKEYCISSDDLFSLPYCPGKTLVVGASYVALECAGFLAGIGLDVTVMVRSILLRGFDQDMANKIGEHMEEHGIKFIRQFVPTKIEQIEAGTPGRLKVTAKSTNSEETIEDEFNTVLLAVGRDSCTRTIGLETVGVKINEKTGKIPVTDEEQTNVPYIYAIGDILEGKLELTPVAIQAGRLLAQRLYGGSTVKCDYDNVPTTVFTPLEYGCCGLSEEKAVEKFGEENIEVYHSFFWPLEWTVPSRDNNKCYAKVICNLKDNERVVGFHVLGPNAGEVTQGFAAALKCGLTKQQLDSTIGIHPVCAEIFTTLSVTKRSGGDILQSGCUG
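Rat TrxR1, dispensed at 90 nM, was prereduced with 400 uM NADPH (final) for 5 min at ~22 deg C, then incubated with compound 15 min before 400 uM selenite. A first-read NADPH fluorescence drop versus no-compound background flagged substrates.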
A-T KAP1 phos – candidate therapy for ataxia-telangiectasia; F2112 A-T fibroblasts, KAP-1 phosphorylation AlphaLISA; neocarzinostatin DNA damage 30 min before lysis; Potency, µM (doses to about 57.5 µM), for the others: at the highest dose activation, hits mostly activators; 320,000 tested, 0.19% active; note: potency is the fitted concentration of half-maximal effect; % of control where 0% means no effect; nearly all actives have a fitted effect of over 45% in size
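ATM-like activity read as KAP-1 phosphorylation via AlphaLISA donor/acceptor antibody pairs after lysis and 6 hr at 25C. Cells were ATM-null patient fibroblasts (F2112, hTERT), dosed 60 min, then exposed to the DSB inducer NCS for 30 min.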
Akt phos inh – blocks phosphorylation of Akt; AID 651550; Neuro2A IGF-stimulated pAkt S473 HTRF, 20 min; stronger effect = lower value; activity change, % for hits at 50 µM; 360,000 tested, 0.32% active; in the data active = activity change below about -80%; inconclusive = mostly about -51% to -80%; note: % is set by controls: 0 for no effect and ±100 for the full control effect
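Neuro2A cells in DMEM with 0.5% FBS, overnight at 37 deg C, given compound at single 50 µM final, then IGF (6 nM final) for 20 min at 37 deg C. Lysed; phospho-Akt Ser473 by HTRF after 24 h, 665/615 ratio.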
rTrxR1 inhibitor – blocks rat thioredoxin reductase 1; O89049; recombinant rTrxR1, NADPH fluorescence consumption, selenite substrate; Potency, µM (doses to about 114 µM), for inactives: top-dose activity change, negative = inhibition, actives largely listed as inhibitors; 390,000 tested, 1% active; AID 588453; note: potency is the fitted concentration of half-maximal effect; % is set by controls: 0 for no effect and ±100 for the full control effect; nearly all actives have a fitted effect of over 65% in size
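Rat TrxR1 (90 nM in the dispensed reagent) was pre-reduced with 400 uM NADPH for 5 min at room temperature, then incubated with compound for 15 min. After 400 uM selenite was added, NADPH fluorescence (Ex 340/Em 450 nm) was followed for 8 min.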
Pin1 inh – blocks the human prolyl isomerase Pin1. Pin1 FP peptide displacement, HiFluor488, 10 min. Q13526. AID 504891. 390,000 tested, 0.009% active. Potency, µM (highest dose often 115 µM), for the others: top-dose activity, negative = inhibition, actives largely listed as inhibitors; active = well fitted inhibition curve with a large enough effect in the polarisation, with a control signal flat, not every such curve was filed as active; inconclusive = small, poorly fitted or top-dose-only effect, or effect the other way, or a change in a side signal; inactive = no such curve, though single readings can be large or run the other way; the % refers to the polarisation; note: potency is the fitted concentration of half-maximal effect; % is set by controls: 0 for no effect and ±100 for the full control effect
Target sequence (Q13526 whole entry, looked up): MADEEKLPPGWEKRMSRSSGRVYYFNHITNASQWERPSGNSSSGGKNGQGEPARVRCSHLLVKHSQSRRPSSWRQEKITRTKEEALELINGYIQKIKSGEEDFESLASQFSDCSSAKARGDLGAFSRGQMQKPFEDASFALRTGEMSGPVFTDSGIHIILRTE
N370S GC mod – N370S glucocerebrosidase modulation, Gaucher chaperone candidate; P04062; N370S GC spleen homogenate, 4MU-glucoside fluorescence; Potency, µM (titrated, usually from 59.4 µM), for inactives: at the top dose activity change, negative = inhibition, hits mostly inhibitors; 330,000 tested, 0.092% active; AID 2101;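 note: potency is the fitted concentration of half-maximal effect; 0% = full enzyme activity and -100% = no enzyme basal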
An asterisk follows results filed as active; i = inactive; ? = inconclusive; / = no result given; [ ] = remark or other dose. Hits are enriched below; roughly 1.4% of the tested compounds scored in any of these assays. Unless noted, calls come from the whole dose curve; as a rule, active = well fitted curve in the direction sought with a large enough effect; inconclusive = small, poorly fitted or top-dose-only effect, or another doubt; inactive = no such curve, though single readings can be large; an effect the other way counts as inactive or inconclusive.

SMILES | TrxR1 substrate | A-T KAP1 phos | Akt phos inh | rTrxR1 inhibitor | Pin1 inh | N370S GC mod
CN(C)CCC(=O)c1ccc(F)cc1 | 8% | -9% | i | 1.1µM* | -3% | 1%
S=Cc1ccc(/C=C/c2ccnc3ccccc23)cc1 | -3% | / | / | 6% | / | /
COc1ccc(-c2sc3ccc(OC)cc3c2C#Cc2cncn2C)cc1 | 4%[57.1 µM] | 28µM* | i | 6%[57.1 µM] | 3% | /
CCSc1nnc(NC(=O)c2cc3c(s2)CCCC3)s1 | 14% | 14% | -81%* | 0% | 15% | 12%
COC(=O)c1ccc(-c2nc3ccccc3[nH]2)cc1 | 926% | 18% | i | 56µM* | 4% | 1%
COc1ccc(N2C(=O)CC(NCC#N)C2=O)cc1 (stereo not given) | 1% | 0% | i | 32µM* | 2% | 0%
OCCN1CCN(C(=S)c2ccc(Cl)cc2)CC1 | 3%[57.1 µM] | 10% | i | -1%[57.1 µM] | 3% | -2%
CCCn1c(SCC(=O)NCc2ccccc2)nnc1-c1ccncc1 | 13%[57.1 µM] | / | -115%* | 19%[57.1 µM] | 1% | -3%
COC(=O)C1=C(C(=O)OC)[C@]2([C@@H]3CC=CCN[C@@H](Cc4ccccc4)C(=O)N3Cc3ccccc3)C=C[C@H]1O2 | -2% | / | i | 17% | 4% | /
O=C(CCl)N1N=C(c2cccs2)CC1c1ccco1 (stereo not given) | -10% | 4% | i | 14µM* | 5% | 4%
CC(=O)Oc1ccccc1/C=C/c1ccc2ccccc2[n+]1C | -13% | -3% | i | 20µM* | -1% | -15%
CC1(C)CC(=O)C(CS(=O)(=O)c2ccccc2)=C(O)C1 | 5% | 5% | i | 50µM* | -11% | -9%
O=S1(=O)CCOC[C@H](c2ccccc2)N1Cc1ccc(F)cc1 | -1% | / | / | 13% | / | /
COC(=O)C(NNc1ccccc1)(NC(=O)c1ccc(F)cc1)C(F)(F)F (stereo not given) | -1% | -2% | i | -12% | 3% | 20%
C#CC(=O)N(c1cc(OC)ccc1OC)C(C(=O)NC1CCCC1)c1cccs1 (stereo not given) | -2% | -4% | i | 1µM* | -1% | -2%
O=[N+]([O-])c1cccc(S(=O)(=O)N2CCN(S(=O)(=O)c3ccc4c(c3)OCCO4)CC2)c1 | / | / | / | / | -13% | /
Cn1c(=O)c2c(nc(NCC(O)CO)n2CCc2ccccc2)n(C)c1=O (stereo not given) | 8%[57.1 µM] | -2% | i | 15%[57.1 µM] | -5% | 20%
CC(C)(C)OC(=O)CC(=O)NNC(=O)c1nc2ccccc2[nH]1 | / | / | / | / | -3% | /
Cc1c(NC(=O)c2cc(-c3cccs3)on2)c(=O)n(-c2ccccc2)n1C | 2%[57.1 µM] | / | -83%* | 3%[57.1 µM] | -11% | 8%
COc1ccc(C(=O)CCN2CCC(C)CC2)cc1 | 0% | -1% | i | 0.71µM* | -2% | -10%
CN(C)c1ccc(/C=C/c2c(F)cnc3ccccc23)cc1 | -1% | / | / | 3% | / | /
O=C(NC(=S)Nc1nc(-c2cccc([N+](=O)[O-])c2)cs1)c1cc(Cl)ccc1Cl | 3%[57.1 µM] | -3% | i | 28µM* | 7% | 11%
CCn1c(SCC(=O)NCc2ccc3c(c2)OCO3)nnc1-c1cccs1 | 4%[57.1 µM] | 10% | -96%* | 14%[57.1 µM] | -6% | 4%
O=C1COc2ccc(C(=O)COC(=O)c3ccco3)cc2N1 | -6% | -1% | i | 4% | 2% | -9%
O=S(=O)(NCC(c1cccs1)S(=O)(=O)c1ccccc1)c1ccccc1 (stereo not given) | 1%[57.1 µM] | / | / | 0.56µM* | -12% | /
SMILES | TrxR1 substrate | A-T KAP1 phos | Akt phos inh | rTrxR1 inhibitor | Pin1 inh | N370S GC mod
Cc1ccc(C)c(SC2=NS(=O)(=O)c3ccccc32)c1 | / | / | / | / | -7% | /
COc1cc(OC)c(OC)cc1/C=C/c1nccc2ccccc12 | -8% | / | / | -25% | / | /
CCN(C(=O)COC(=O)/C=C/c1ccco1)C1CCCCC1 | -6% | -2% | i | 35µM* | -11% | /
COc1cccc(/C=C2\SC(=S)N(C(C)C(=O)NC3C=CS(=O)(=O)C3)C2=O)c1 (stereo not given) | -10% | -5% | i | -17% | 1% | 16µM*
CCOC(=O)C1=CN(C(=O)OC(C)(C)C)C(CN2C(=O)COCC2=O)C1 (stereo not given) | 2% | / | / | 7% | -15% | 6%
O=C(O)CCCN1C(=O)/C(=C\c2ccc(-c3nc4ccccc4s3)o2)SC1=S | -8% | -22% | i | 50µM* | ? | 3%
OC(Br)C(O)C(O)N1CCCc2ccccc21 (stereo not given) | 2% | / | / | 2% | / | /
CC1Cc2ccccc2N1Cc1nc2cc(C(F)(F)F)ccc2c(=O)[nH]1 (stereo not given) | 5%[57.1 µM] | 1% | i | -11% | 12% | 10%
Cn1c(=O)[nH]c(=O)c2c1nc(N/N=C/C(Br)=C/c1ccccc1)n2CCO | -5% | 6% | i | 3.5µM* | 7% | -9%
O=C(Nc1cccc(NC(=O)c2ccc(Br)o2)n1)c1ccc(Br)o1 | 8% | 1% | ? | 32µM* | ? | 3%
CN1CCN(c2ncnc3ccc(-c4ccccc4C(F)(F)F)cc23)CC1 | / | / | / | / | / | -1%
C=C1C=C(C)n2ncc(C(=O)Nc3cccc(C(=O)Nc4cccc(C(F)(F)F)c4)c3)c2N1 | -6% | / | / | -5% | / | /
CC(=O)N1c2ccc(S(=O)(=O)NCC3CCC(C(=O)NCCC(C)C)CC3)cc2CC1C (stereo not given) | 3% | / | / | 1% | 1% | /
COc1ccccc1C(=O)c1cn(CC(=O)Nc2ccccc2F)c2nc(C)ccc2c1=O | -3%[57.1 µM] | / | / | -2%[57.1 µM] | 5% | /
Cc1cc(C(=O)CCl)c(C)n1-c1c(C)n(C)n(-c2ccccc2)c1=O | -1%[57.1 µM] | -6% | i | 8.9µM* | 1% | -1%
Cc1ccc2[nH]c(=O)c(CN(CCCO)Cc3nnnn3Cc3ccco3)cc2c1 | 0% | / | / | 28µM* | -1% | /
CCn1nc(-c2ccc(C)cc2)nc2c(=O)n(C)c(=O)nc1-2 | 50µM* | / | / | ? | ? | /
O=C(N/N=C/C=C/c1ccco1)C(O)c1ccccc1 (stereo not given) | -3% | / | i | 13µM* | ? | /
CC(C)c1ccc(OCC(=O)N(Cc2cccs2)C2CCS(=O)(=O)C2)cc1 (stereo not given) | 2% | / | / | 16% | -4% | /
COc1ccc(S(=O)(=O)n2nc(OC(=O)c3ccccc3)cc2N)cc1 | -4%[57.1 µM] | / | i | -16%[57.1 µM] | -12% | 18%
